In PubChem BioAssay (NCATS):
“And” between values parts separate entries of the source, which are not always exact repeats. Identical values can stand only once. Inconclusive results are not listed. The source made the active and inactive calls. Unless noted, calls come from the whole dose curve; as a rule, active = well fitted curve in either direction with a large enough effect (not every such curve was filed as active); inconclusive = small, poorly fitted or top-dose-only effect, or another doubt; inactive = flat fitted curve, though single readings scatter.

Tests used:
[1] = AP1 Signaling Pathway (AID 357); details: ME-180 AP-1-bla reporter, EGF-induced, beta-lactamase ratio, 5 h; series mostly up to 17.2 µM;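 note: ME-180 reporter cells stimulated with EGF at its EC50 level; % is set by controls: 0 for no effect and ±100 for the full control effect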
Summary of the method: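 Modulation of EGF-driven AP-1 transcription was assessed with a beta-lactamase reporter in ME-180 cells. Compound and EC50 EGF were co-incubated 5 hours at 37 °C before 2.5-hour CCF4 loading at room temperature and dual-emission reading.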

[2] = target: Cytochrome P450 1A2 (Homo sapiens) (UniProt P05177); experiment: p450-cyp1a2 (AID 410; calls by dose curve; note: potency is the fitted concentration of half-maximal effect;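 for activity change, negative = inhibition: -100% = full effect of reference inhibitor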); details: recombinant CYP1A2, luciferin-ME demethylation, luminescence; series mostly up to 25.6 µM
Summary of the method: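 20nM CYP1A2 with 100uM Luciferin-ME (at Km) in 100mM KPO4; compound preincubated 10 min, NADPH regeneration added, 60 min at room temperature. Luciferin quantified by luminescence after detection reagent; normalized to 57 uM furafylline.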

[3] = NFAT Signaling Pathway (AID 444); details: Jurkat NFAT-bla M1, carbachol, beta-lactamase ratio, 5 h;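 note: carbachol stimulus at about its EC50 of 1 µM final; % is set by controls: 0 for no effect and ±100 for the full control effect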
Summary of the method: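 Jurkat cells carrying an NFAT-driven β-lactamase reporter and co-transfected muscarinic M1 receptor were treated with compound plus carbachol (1 uM final, an EC50 level) for 5 h at 37 °C. CCF4 loading followed for 1 h at RT; 460/530 nm ratio gave %activity.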

[4] = Stat Signaling Pathway (AID 446); details: ME-180 SIE beta-lactamase reporter, IL-6 stimulated, 5 h; series mostly up to 17.2 µM;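 note: ME-180 cervical cancer cells given 40 pM IL-6 alongside compound; SIE-controlled beta-lactamase reporter measured as 460/530 nm FRET emission ratio; % is set by controls: 0 for no effect and ±100 for the full control effect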
Summary of the method: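 ME-180 SIE-bla cells; overnight plating; cpd + IL-6 40 pM, 5 h, 37 C; LiveBLAzer 2.5 h RT; 460/530 nm emission ratio. Normalized to 300 pM IL-6 and 125 nM JAK inhibitor controls.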

[5] = target: Glucocorticoid receptor (Homo sapiens) (UniProt P04150); experiment: GR-GFP Redistribution (AID 450;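 active = compounds whose dose series gives a full or clear partial fitted curve of increased nuclear translocation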; note: potency is the fitted concentration of half-maximal effect); details: U2OS GR-GFP nuclear translocation, laser cytometry, 2 h
[6] = target: Glucocorticoid receptor (Homo sapiens) (UniProt P04150); experiment: GR-EFC Redistribution (AID 451; calls by dose curve; note: potency is the fitted concentration of half-maximal effect); details: CHO-K1 GR-EFC translocation, beta-gal luminescence, 2 h
Summary of the method: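 CHO-K1 cells stably expressing nuclear-localized β-gal enzyme acceptor and GR fused C-terminally to the enzyme donor fragment; ligand-driven nuclear translocation restores β-gal by complementation. Compounds titrated up to 46 uM final, 2 h at 37 °C; luminescence read.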

[7] = target: Mitogen-activated protein kinase 10 (Mus musculus) (UniProt Q61831); experiment: JNK3 AlphaScreen Assay (AID 530); details: JNK3 lysate, c-Jun phosphorylation; series mostly up to 57.1 µM;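 note: kinase came from lysate of stimulated human HepG2 cells; signal reports phosphorylation of biotinylated GST-cJun 1-79 at Ser73 with 10 µM ATP; % is set by controls: 0 for no effect and ±100 for the full control effect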
Summary of the method: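 Inhibitors reduce antibody binding to phosphorylated biotin-cJun, lowering AlphaScreen luminescence. Lysates from HepG2 cells pre-activated by IL-1beta plus TNF-alpha supplied JNK3; compounds were titrated.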

[8] = target: 3',5'-cyclic-AMP phosphodiesterase 4B (Homo sapiens) (UniProt Q07343); experiment: qHTS Assay for Inhibitors of PDE-IV (AID 607; active = well fitted activation curve with a large enough effect in the main read-out, with a control signal flat, not every such curve was filed as active; note: % of control where 0% means no effect); details: HEK293 ACTOne CNG channel cells, membrane potential fluorescence; series mostly up to 22.9 µM
Summary of the method: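 ACTOne HEK293 cells carry a modified cAMP-gated CNG channel and express endogenous PDE4; plated 1000 cells/well, compounds up to 22.9 uM final. Membrane-potential dye fluorescence (ex 535/em 590) was read; parental cells received 10 uM forskolin + 100 uM RO 20-1724.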

[9] = qHTS Assay for Lipid Storage Modulators (AID 1519; calls by dose curve); details: Drosophila S3 cells, BODIPY lipid droplet/cell ratio, laser cytometry, cells loaded with oleic acid
Summary of the method: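 Cells seeded at 5,000 per well were treated with compounds over a concentration series and loaded with oleic acid (400 uM, as added). Lipid droplet fluorescence (488 nm excitation, 500-530 nm channel) was read by laser-scanning cytometry and normalized to 20 uM Triacsin C.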

[10] = target: ATP-dependent 6-phosphofructokinase (Trypanosoma brucei brucei) (UniProt O15648); experiment: qHTS Assay to Find Inhibitors of T. brucei phosphofructokinase: hit validation (AID 492961; active = well fitted curve in the direction sought with a large enough effect; an effect the other way counts as inactive or inconclusive); details: T. brucei PFK, ADP-Glo luminescence; series mostly up to 51.4 µM
Summary of the method: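 Percent activity derived from corrected luminescence, normalized between 0x and 1x enzyme controls, then fitted to concentration-response curves. Conditions: 1.25 nM PFK, 0.1 mM ATP, 0.5 mM F6P, 45 min RT.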

[11] = target: Ubiquitin carboxyl-terminal hydrolase 1 (Homo sapiens) (UniProt O94782); experiment: Inhibitors of USP1/UAF1: Pilot qHTS (AID 504865; active = well fitted curve in the direction sought with a large enough effect; an effect the other way counts as inactive or inconclusive;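 note: rhodamine fluorescence freed from ubiquitin-rhodamine substrate followed over time; top concentration of the series differs between compounds; % is set by controls: 0 for no effect and ±100 for the full control effect; nearly all actives have a fitted effect of over 35% in size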); details: purified USP1/UAF1, Ub-rhodamine cleavage fluorescence; series mostly up to 114 µM
Summary of the method: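 Enzyme-free wells gave the negative control, while test wells held 1nM USP1/UAF1 preincubated with compound for 15 min at room temperature. Ub-Rho at 150nM final started the reaction, and fluorescence at 480/540 nm was recorded kinetically.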

[12] = target: Luciferin 4-monooxygenase (Photinus pyralis) (UniProt P08659); experiment: Biochemical firefly luciferase enzyme assay for NPC (AID 624030; active = well fitted curve in the direction sought with a large enough effect; an effect the other way counts as inactive or inconclusive;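 note: purified P. pyralis luciferase at 10 nM with luciferin and ATP substrate; 0% = DMSO and -100% = full luciferase inhibition by PTC124 control; nearly all actives have a fitted effect of over 70% in size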); details: purified P. pyralis luciferase, luminescence, 5 min; series mostly up to 58.6 µM
Summary of the method: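 Counter-screen for direct inhibition of the luciferase enzyme by approved-drug library compounds, run at 10 nM enzyme in 50 mM Tris acetate (final). Luminescence was read within 5 min of enzyme-buffer addition and normalized to PTC124 versus DMSO (0%).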

[13] = qHTS profiling for inhibitors of Plasmodium falciparum proliferation (AID 504749; active = well fitted curve in the direction sought with a large enough effect; an effect the other way counts as inactive or inconclusive;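 note: 0% = DMSO vehicle and full inhibition = artemisinin control; nearly all actives have a fitted effect of over 60% in size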); details: P. falciparum in erythrocytes, SYBR Green DNA, 72 h, at 28.7 µM (top of the series)
Summary of the method: (§1)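 Parasite proliferation within erythrocytes, 72 h exposure. Endpoint: SYBR Green I fluorescence after overnight lysis at room temperature. Controls: 0.29 uM artemisinin, DMSO.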

[14] = test system: C2A; experiment: as above; details: P. falciparum in erythrocytes, SYBR Green DNA, 72 h; series mostly up to 28.7 µM
Summary of the method: as §1

[15] = test system: FAB9; experiment: as above; details: P. falciparum in erythrocytes, SYBR Green DNA, 72 h; series mostly up to 28.7 µM
Summary of the method: as §1

[16] = target: Lysosomal acid glucosylceramidase (Homo sapiens) (UniProt P04062); experiment: Glucocerebrosidase-p2 (AID 348; in the data active = potency below about 10 µM; note: potency is the fitted concentration of half-maximal effect); details: purified GBA, blue fluorogenic substrate, 40 min
Summary of the method: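 Compounds titrated from 0.6 nM upwards against 0.2 nM enzyme in pH 5.9 citric acid/KH2PO4, taurocholate, tween-20; blue fluorogenic substrate 80 uM, 40 min room temperature, stopped and read Ex 365/Em 440 for AC50.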

[17] = test system: CP185; experiment: qHTS profiling for inhibitors of Plasmodium falciparum proliferation (AID 504749);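 note: 0% = DMSO vehicle and full inhibition = artemisinin control; nearly all actives have a fitted effect of over 60% in size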; details: P. falciparum in erythrocytes, SYBR Green DNA, 72 h; series mostly up to 28.7 µM
Summary of the method: as §1

[18] = measured here: cell count channel max response
[19] = measured here: lipid channel max response

Sequence of Ubiquitin carboxyl-terminal hydrolase 1 (Homo sapiens) (O94782 whole entry, looked up): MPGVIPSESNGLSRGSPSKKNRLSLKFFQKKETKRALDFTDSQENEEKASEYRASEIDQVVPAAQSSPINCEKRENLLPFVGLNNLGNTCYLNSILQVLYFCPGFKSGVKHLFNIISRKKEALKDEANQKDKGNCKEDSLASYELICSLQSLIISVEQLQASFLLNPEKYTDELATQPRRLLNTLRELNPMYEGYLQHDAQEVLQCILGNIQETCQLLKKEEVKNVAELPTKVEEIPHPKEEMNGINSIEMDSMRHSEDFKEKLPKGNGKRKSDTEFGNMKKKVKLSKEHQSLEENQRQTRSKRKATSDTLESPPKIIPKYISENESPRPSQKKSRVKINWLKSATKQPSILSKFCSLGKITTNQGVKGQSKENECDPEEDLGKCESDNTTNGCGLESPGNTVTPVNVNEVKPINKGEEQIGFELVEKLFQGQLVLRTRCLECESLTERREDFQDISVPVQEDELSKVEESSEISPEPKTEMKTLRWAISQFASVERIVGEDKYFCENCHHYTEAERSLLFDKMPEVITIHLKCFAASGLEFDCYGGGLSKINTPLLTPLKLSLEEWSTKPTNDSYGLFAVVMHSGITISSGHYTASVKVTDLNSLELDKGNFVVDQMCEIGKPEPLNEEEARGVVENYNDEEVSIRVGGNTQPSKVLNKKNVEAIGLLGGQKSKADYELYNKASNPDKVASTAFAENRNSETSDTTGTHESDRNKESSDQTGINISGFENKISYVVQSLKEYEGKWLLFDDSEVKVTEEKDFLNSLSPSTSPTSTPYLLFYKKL
Sequence of 3',5'-cyclic-AMP phosphodiesterase 4B (Homo sapiens) (Q07343 whole entry, looked up): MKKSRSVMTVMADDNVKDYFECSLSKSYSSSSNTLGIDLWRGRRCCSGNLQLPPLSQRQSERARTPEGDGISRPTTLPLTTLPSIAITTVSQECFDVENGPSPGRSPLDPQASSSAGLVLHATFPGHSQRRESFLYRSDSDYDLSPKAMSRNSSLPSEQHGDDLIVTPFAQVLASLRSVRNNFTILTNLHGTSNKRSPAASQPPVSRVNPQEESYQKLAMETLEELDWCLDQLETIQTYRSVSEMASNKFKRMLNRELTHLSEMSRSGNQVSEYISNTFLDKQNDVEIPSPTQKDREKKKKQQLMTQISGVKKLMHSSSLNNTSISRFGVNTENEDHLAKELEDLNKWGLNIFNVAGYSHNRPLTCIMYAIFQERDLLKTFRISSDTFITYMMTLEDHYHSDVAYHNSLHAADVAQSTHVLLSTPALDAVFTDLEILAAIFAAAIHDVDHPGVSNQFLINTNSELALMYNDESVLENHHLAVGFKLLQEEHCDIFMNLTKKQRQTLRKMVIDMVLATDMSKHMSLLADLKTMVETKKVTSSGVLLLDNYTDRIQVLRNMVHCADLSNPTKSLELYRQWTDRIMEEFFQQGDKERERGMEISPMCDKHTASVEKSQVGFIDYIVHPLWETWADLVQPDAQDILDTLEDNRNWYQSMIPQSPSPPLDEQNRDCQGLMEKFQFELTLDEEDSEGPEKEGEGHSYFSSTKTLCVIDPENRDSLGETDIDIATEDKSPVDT
Sequence of Lysosomal acid glucosylceramidase (Homo sapiens) (P04062 whole entry, looked up): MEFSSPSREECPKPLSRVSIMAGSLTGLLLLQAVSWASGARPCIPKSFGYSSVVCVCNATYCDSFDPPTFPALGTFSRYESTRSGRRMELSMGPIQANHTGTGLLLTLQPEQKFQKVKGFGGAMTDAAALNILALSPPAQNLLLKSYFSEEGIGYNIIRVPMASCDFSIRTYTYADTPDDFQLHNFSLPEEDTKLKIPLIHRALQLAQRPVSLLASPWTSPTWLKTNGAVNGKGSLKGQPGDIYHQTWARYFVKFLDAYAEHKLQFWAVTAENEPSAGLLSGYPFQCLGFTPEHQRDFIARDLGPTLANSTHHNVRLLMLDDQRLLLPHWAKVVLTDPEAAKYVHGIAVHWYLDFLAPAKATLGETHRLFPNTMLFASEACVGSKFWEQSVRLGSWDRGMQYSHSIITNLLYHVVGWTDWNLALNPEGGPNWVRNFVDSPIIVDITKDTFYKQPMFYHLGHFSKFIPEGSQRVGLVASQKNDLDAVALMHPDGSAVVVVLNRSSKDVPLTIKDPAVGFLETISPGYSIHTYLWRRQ
Sequence of Glucocorticoid receptor (Homo sapiens) (P04150 whole entry, looked up, the tested form may be a part): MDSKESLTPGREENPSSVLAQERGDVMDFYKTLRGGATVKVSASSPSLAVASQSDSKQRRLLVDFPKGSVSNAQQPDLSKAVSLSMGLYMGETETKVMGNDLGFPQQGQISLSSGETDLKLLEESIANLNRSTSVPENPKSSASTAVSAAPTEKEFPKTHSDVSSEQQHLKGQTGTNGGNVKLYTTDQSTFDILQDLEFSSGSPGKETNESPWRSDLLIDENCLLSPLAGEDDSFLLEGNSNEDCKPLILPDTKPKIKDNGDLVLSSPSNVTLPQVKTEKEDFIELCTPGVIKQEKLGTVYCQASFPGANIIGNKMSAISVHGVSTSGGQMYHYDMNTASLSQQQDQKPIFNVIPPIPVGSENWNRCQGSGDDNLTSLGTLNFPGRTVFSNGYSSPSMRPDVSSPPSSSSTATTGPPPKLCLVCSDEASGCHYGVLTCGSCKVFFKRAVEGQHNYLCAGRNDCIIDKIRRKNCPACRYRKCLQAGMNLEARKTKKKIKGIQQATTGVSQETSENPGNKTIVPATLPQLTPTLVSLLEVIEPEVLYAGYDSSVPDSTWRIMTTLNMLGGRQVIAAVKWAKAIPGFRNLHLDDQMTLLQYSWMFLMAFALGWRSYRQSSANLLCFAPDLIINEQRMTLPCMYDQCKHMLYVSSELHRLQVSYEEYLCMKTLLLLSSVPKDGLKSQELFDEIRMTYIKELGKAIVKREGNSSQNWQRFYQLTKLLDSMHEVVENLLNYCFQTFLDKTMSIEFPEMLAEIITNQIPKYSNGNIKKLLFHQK
Sequence of Cytochrome P450 1A2 (Homo sapiens) (P05177 whole entry, looked up): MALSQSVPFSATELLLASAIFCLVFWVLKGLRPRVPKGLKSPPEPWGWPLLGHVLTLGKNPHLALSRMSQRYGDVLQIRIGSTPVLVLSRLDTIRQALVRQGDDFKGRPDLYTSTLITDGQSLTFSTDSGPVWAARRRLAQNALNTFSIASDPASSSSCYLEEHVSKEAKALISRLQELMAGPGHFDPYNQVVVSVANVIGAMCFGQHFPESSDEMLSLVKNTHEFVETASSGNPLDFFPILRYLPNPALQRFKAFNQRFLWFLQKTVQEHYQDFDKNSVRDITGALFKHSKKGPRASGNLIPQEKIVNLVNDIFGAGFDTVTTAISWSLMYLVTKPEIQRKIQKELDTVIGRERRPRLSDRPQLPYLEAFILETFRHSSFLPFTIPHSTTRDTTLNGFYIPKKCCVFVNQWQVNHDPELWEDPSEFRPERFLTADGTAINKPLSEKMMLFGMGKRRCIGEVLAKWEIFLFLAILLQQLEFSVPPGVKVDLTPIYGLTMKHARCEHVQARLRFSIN
Sequence of ATP-dependent 6-phosphofructokinase (Trypanosoma brucei brucei) (O15648 whole entry, looked up): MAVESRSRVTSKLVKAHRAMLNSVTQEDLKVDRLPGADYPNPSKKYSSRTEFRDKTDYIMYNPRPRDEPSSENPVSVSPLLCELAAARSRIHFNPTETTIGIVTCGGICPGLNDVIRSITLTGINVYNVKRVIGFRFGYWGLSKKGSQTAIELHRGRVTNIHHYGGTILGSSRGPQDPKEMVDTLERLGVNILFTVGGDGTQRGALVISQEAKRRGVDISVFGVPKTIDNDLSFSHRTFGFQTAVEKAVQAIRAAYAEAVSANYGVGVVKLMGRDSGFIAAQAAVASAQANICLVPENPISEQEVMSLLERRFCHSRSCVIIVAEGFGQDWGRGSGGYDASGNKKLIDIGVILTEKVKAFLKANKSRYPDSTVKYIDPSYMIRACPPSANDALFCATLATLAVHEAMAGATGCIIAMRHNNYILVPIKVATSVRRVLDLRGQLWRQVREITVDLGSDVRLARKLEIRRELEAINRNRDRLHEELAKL
Sequence of Luciferin 4-monooxygenase (Photinus pyralis) (P08659 whole entry, looked up): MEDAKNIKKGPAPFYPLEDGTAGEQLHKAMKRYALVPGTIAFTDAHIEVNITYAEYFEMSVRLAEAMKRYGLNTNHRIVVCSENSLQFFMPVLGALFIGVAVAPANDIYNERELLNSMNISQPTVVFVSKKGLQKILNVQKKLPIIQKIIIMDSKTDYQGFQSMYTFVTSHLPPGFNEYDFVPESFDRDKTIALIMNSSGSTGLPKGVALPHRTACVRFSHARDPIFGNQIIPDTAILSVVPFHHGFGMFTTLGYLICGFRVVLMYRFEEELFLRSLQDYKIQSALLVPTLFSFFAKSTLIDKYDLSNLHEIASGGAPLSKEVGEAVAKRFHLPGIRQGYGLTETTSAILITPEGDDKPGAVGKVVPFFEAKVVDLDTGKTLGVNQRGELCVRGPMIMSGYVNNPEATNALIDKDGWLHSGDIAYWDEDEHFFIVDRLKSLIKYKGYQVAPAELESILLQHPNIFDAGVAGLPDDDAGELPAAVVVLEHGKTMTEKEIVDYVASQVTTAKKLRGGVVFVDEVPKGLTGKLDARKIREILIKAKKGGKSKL

CC1=C2[C@@H]3OC(=O)[C@@H](C)[C@@H]3CC[C@]2(C)C=CC1=O
-3.78%: max response [9, 19]
active: Potency [2] 10 µM
inactive: outcome [1] | activity change, negative = inhibition ([3]; at 17.2 µM (top of the series)) -9.62% | outcome [4] | Potency [5] > 20.6 µM | Potency [6] > 20.6 µM | outcome [7] | Potency [8] | activity change, negative = inhibition ([9]; at 25.7 µM (top of the series)) 0.607% | Potency [10] | Potency [11] | Potency [12] | activity, negative = inhibition ([13]; parasite line A) -27% | activity, negative = inhibition ([13]; parasite line B) -4.04% | Potency [14] | Potency [15]
-1.82%: max response [9, 18]

COc1ccc(NC(=O)N2CCC3(CC2)CCN(C(=O)Oc2ccccc2)CC3)cc1
inactive: Potency [16] > 11.4 µM | outcome [1] | activity change, negative = inhibition ([3]; at 7.69 µM (top of the series)) 5.41% | outcome [4] | Potency [6] > 46 µM | outcome [7] | activity change, negative = inhibition ([9]; at 57.5 µM (top of the series)) -1.68%
-21.9%: max response [9, 19]
-23.2%: max response [9, 18]

C[C@H](NC(C)(C)C)C(=O)c1cccc(Cl)c1
inactive: outcome [1] | Potency [2] | activity change, negative = inhibition ([3]; at 17.2 µM (top of the series)) -9.97% | activity change, negative = inhibition ([3]; at 38 µM (top of the series)) -9.57% | outcome [4] | Potency [5] > 46 µM and > 20.6 µM | Potency [6] > 46 µM and > 20.6 µM | Potency [8] | activity change, negative = inhibition ([9]; at 25.7 µM (top of the series)) -1.98% | Potency [10] | Potency [11] | Potency [12] | activity, negative = inhibition ([13]; parasite line A) 3.13% | activity, negative = inhibition ([13]; parasite line B) 0.713% | Potency [14] | Potency [17] | Potency [15]
-0.478%: max response [9, 18]
-2.37%: max response [9, 19]

O=C(O)CNCP(=O)(O)O
20.1%: max response [9, 19]
16.5%: max response [9, 18]
inactive: Potency [16] > 11.4 µM | outcome [1] | outcome [4] | Potency [5] > 46 µM | Potency [6] > 9.22 µM | activity change, negative = inhibition [7] 1.05% [at 11.4 µM] | activity change, negative = inhibition ([9]; at 57.5 µM (top of the series)) 2.6%

O=C(Oc1ccccc1)N1CCC2(CC1)CCN(C(c1ccccc1)c1ccccc1)CC2
inactive: Potency [16] > 11.4 µM | outcome [1] | activity change, negative = inhibition ([3]; at 7.69 µM (top of the series)) -0.91% | outcome [4] | Potency [6] > 46 µM | outcome [7] | activity change, negative = inhibition ([9]; at 57.5 µM (top of the series)) 4.05%
5.73%: max response [9, 18]
13.3%: max response [9, 19]

CCN1C[C@]2(COC)CC[C@H](O)[C@@]34[C@@H]5C[C@H]6[C@@H](OC)[C@H]5[C@](O)(C[C@@H]6OC)[C@@](O)([C@@H](OC)[C@H]23)[C@@H]14
-9.81%: max response [9, 19]
-10.9%: max response [9, 18]
inactive: outcome [1] | Potency [2] | activity change, negative = inhibition ([3]; at 17.2 µM (top of the series)) 2.57% | outcome [4] | Potency [5] > 20.6 µM | Potency [6] > 20.6 µM | outcome [7] | Potency [8] | activity change, negative = inhibition ([9]; at 25.7 µM (top of the series)) 0.923% | Potency [11]
